Assay results: the supplement of paper PMC10849652
Targets with a hit are over-represented here; the source holds about 7,900 in all. About 0.6% of all pairs of compound and target were hits.

What was measured:
Test in all cases: log2 fold change, soluble protein after heating vs DMSO (PISA); higher = thermal stabilisation; K562 cells, 10 uM, 30 min; active = over 0.2 and 3.5 SD of the protein, either way, in both replicates (recomputed)
[1] = compound: C1=CC=C(C=C1)[C@H](COC2=CC3=C(C=C2)NC(=O)N3)NC(=O)C4=CC=CN(C4=O)CC5=CC(=C(C=C5)F)F
In short: (§1)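 K562 cells (2×10^6 cells/mL) were treated with 10 μM compound for 30 min, and aliquots were heated for 3 min over 48°C-58°C. Pooled aliquots were extracted in PBS with 0.5% NP-40 at 4°C, and the supernatant after 21,000xg for 90 min was measured by TMTpro 16plex LC-MS/MS with channel sums equalised. Reported thermal stability, relative to control samples and from duplicates, is a log2 fold change.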

[2] = compound: CC1=C(SC2=C1C(=N[C@H](C3=NN=C(N32)C)CC(=O)N)C4=CC=C(C=C4)Cl)C
In short: as §1

[3] = compound: CC1=C2C(=CC=C1)N=C(N(C2=O)C3=CC=CC=C3C)CN4C=NC5=C(N=CN=C54)N
In short: as §1

[4] = compound: Cc1sc2c(c1C)C(c1ccc(Cl)cc1)=N[C@@H](CC(=O)OC(C)(C)C)c1nnc(C)n1-2
In short: as §1

[5] = compound: c1ccc([C@@H]2C[C@H]2NC2CCNCC2)cc1
In short: as §1

Measured: log2 fold change

MRPL47 (UniProt Q9HD33)
inactive: [1] 0.042 | [2] -0.108 | [3] -0.131 | [4] 0.087 | [5] -0.01

NDUFB7 (UniProt P17568)
UniProt P17568, sequence (P17568 whole entry, looked up): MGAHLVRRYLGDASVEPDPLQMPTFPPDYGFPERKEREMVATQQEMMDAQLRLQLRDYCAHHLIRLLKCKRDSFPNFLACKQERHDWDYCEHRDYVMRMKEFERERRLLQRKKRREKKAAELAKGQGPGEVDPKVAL
inactive: [1] -0.032 | [2] -0.01 | [3] -0.004 | [4] -0.015 | [5] 0.03

MOB3B (UniProt Q86TA1)
UniProt Q86TA1, sequence (Q86TA1 whole entry, looked up): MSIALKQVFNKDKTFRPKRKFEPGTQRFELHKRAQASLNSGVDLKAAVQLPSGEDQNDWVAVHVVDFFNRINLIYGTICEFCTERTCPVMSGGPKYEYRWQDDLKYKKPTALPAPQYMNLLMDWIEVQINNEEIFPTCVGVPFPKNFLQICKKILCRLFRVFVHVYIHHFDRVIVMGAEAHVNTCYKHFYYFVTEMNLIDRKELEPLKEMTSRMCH
inactive: [1] 0 | [2] 0.029 | [3] 0.178 | [4] 0.041 | [5] -0.088

NUCKS1 (UniProt Q9H1E3)
UniProt Q9H1E3, sequence (Q9H1E3 whole entry, looked up): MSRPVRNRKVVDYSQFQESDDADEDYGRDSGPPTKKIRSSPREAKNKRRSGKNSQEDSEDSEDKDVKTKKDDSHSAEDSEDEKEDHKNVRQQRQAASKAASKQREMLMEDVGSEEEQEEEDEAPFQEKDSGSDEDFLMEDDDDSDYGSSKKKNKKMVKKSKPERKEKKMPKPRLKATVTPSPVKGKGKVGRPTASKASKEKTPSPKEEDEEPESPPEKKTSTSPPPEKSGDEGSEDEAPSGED
inactive: [1] 0.044 | [2] -0.053 | [3] 0.032 | [4] -0.029 | [5] -0.007

OTULIN (UniProt Q96BN8)
UniProt Q96BN8, sequence (Q96BN8 whole entry, looked up): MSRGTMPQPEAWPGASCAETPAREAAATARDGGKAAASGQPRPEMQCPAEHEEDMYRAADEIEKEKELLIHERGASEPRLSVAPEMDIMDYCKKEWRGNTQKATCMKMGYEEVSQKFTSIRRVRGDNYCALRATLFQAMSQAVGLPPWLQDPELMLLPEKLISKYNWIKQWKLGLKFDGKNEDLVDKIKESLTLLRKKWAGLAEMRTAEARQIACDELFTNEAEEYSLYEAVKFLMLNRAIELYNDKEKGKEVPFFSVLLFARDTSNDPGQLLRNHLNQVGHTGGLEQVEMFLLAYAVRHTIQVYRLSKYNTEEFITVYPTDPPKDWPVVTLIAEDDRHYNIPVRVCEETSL
inactive: [1] -0.07 | [2] -0.019 | [3] 0.124 | [4] 0.005 | [5] 0.005

NDUFA12 (UniProt Q9UI09)
UniProt Q9UI09, sequence (Q9UI09 whole entry, looked up): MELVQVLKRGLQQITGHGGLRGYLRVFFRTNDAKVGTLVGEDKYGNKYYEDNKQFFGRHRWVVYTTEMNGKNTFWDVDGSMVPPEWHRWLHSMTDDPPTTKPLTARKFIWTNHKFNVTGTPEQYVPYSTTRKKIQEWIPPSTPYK
inactive: [1] -0.046 | [2] 0.126 | [3] 0.145 | [4] -0.086 | [5] -0.051

NAP1L1 (UniProt P55209)
UniProt P55209, sequence (P55209 whole entry, looked up): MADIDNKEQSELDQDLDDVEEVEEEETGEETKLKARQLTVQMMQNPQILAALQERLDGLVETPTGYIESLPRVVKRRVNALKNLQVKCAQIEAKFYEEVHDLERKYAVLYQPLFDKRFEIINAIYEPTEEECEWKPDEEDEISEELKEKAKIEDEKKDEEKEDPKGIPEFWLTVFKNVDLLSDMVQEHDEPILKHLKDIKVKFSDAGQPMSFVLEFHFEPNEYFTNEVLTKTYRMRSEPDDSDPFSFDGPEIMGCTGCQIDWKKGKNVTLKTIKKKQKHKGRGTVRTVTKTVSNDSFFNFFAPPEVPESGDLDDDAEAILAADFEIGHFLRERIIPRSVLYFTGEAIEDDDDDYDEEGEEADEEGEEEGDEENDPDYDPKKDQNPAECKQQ
inactive: [1] -0.072 | [2] 0.003 | [3] 0.17 | [4] 0.013 | [5] 0.009

NEDD4 isoform 4 (UniProt P46934)
UniProt P46934, sequence (P46934 whole entry, looked up): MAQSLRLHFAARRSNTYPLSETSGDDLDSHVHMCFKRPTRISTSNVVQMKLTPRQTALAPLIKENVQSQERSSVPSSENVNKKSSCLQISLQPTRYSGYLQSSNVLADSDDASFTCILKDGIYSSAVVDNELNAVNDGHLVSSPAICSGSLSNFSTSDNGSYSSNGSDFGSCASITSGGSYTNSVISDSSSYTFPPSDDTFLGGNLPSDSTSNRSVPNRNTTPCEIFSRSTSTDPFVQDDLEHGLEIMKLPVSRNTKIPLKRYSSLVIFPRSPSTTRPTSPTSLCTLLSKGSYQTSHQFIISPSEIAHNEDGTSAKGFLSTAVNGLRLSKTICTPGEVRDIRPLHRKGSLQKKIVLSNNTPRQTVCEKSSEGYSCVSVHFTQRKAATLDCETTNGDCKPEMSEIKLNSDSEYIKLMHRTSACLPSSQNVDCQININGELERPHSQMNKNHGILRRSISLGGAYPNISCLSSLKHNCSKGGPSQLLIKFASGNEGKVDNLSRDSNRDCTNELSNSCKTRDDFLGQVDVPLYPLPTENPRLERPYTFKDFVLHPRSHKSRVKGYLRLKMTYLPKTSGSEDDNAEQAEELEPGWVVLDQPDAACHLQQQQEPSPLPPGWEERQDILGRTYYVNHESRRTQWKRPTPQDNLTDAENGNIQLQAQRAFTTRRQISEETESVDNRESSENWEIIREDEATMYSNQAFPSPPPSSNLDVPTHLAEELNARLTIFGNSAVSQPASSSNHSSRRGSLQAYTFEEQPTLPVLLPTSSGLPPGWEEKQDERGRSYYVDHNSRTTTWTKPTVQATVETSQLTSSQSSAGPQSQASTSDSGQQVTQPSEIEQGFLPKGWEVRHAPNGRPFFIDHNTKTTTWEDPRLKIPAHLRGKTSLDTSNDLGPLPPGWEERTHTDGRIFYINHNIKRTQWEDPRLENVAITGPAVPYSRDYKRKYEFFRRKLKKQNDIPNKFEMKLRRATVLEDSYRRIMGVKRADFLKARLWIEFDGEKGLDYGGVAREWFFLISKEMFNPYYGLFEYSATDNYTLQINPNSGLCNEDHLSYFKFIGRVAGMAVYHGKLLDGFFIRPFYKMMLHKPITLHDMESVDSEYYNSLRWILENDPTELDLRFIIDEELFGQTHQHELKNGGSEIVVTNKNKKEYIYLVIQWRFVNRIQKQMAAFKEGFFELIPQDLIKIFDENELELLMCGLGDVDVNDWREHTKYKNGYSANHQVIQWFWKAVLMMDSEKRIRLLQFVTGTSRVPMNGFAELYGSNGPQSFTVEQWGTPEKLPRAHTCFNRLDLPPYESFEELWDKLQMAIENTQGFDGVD
inactive: [1] -0.006 | [2] 0.103 | [3] 0.081 | [4] 0.002 | [5] -0.007

NAA11 (UniProt Q9BSU3)
UniProt Q9BSU3, sequence (Q9BSU3 whole entry, looked up): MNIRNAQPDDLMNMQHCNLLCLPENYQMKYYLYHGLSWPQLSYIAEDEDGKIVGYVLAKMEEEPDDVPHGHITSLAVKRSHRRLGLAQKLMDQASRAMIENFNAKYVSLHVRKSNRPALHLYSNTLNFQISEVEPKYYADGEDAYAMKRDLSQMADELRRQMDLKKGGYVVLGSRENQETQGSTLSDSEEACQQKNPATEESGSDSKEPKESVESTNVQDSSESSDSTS
inactive: [1] 0.009 | [2] 0.042 | [3] 0.049 | [4] -0.12 | [5] -0.049
